PostGolgi yeast: growth inhibition of a yeast mutant, post-Golgi transport screen. post-Golgi transport phenotypic cell assay. inhibition, % at 10 µM. hit rate 0.9% among 98,000;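 also: yeast cells grown in 1536-well plates; yeast grown about 18 h at 30C before absorbance read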
sEH activator: activators of human soluble epoxide hydrolase; P34913; purified human sEH enzymatic activity, activator screen; activation, % at 2 µM; hit rate 0.04% among 91,000; in the data active = activation above about 37%
sEH inh: soluble epoxide hydrolase (human) inhibition. AID 707. hit rate 0.34% among 91,000. P34913. recombinant human sEH enzymatic activity assay. inhibition, % at 2 µM; in the data active = inhibition above about 80%
PostGolgi ctrl: inhibits growth of the yeast control strain. AID 738. hit rate 5% among 98,000. efflux-deficient yeast background strain, growth absorbance A615, 16 h. inhibition, % at 10 µM
Cav3 T inh: human Cav3.2 channel inhibition, primary screen | AID 449739 | O95180 | B-score at 10 µM | hit rate 4% among 100,000 | Cav3.2-expressing cells, Fluo-4 calcium fluorescence FDSS; active compounds read low;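 active = single-dose well whose peak fluorescence ratio is a statistical outlier from its plate by either plate-standardised score or position-corrected B-score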
Numbers without * were called inactive. Sampled rows, rich in hits. Any-hit rate of the full collection: about 7.8%. Rule as the data show it, unless noted: active = inhibition above about 30%; inactive = the rest.

How did COc1ccc(NS(=O)(=O)c2ccc3oc4ccccc4c3c2)cn1 do in these assays?
PostGolgi yeast: -3.1; sEH activator: 0.4; sEH inh: -3.0; PostGolgi ctrl: 47.0*; Cav3 T inh: -4.06

Results for O=C1N2CCCc3cccc(c32)C12Nc1ccccc1S2 (stereo not given) ?
PostGolgi yeast: -3.4; sEH activator: -3.7; sEH inh: 4.2; PostGolgi ctrl: -13.6; Cav3 T inh: -0.586

What do the screens show for `O=C(Cn1nnc(-c2ccc(Cl)cc2)n1)NC1CCN(Cc2ccccc2)CC1`?
PostGolgi yeast: -8.3; sEH activator: -6.0; sEH inh: 7.9; PostGolgi ctrl: 16.9; Cav3 T inh: -5.91*

Results for CCOC(=O)/C=C(\C)Sc1cc(=O)oc2ccccc12 ?
PostGolgi yeast: 8.4; sEH activator: 7.3; sEH inh: -8.8; PostGolgi ctrl: 32.7*; Cav3 T inh: -0.0972

What do the screens show for `N=c1nc(N)nc2n1NC(c1ccc(F)cc1)=CS2`?
PostGolgi yeast: 99.4*; sEH activator: -2.4; sEH inh: 4.8; PostGolgi ctrl: -9.8; Cav3 T inh: 0.383

Results for CCOC(=O)c1cc2c(C)n(-c3ccc(C)cc3)c(C)c2ccc1=O ?
PostGolgi yeast: 0.3; sEH activator: 3.5; sEH inh: -5.1; PostGolgi ctrl: -3.1; Cav3 T inh: -7.39*

Results for COC(=O)CSc1nc(N2CCCCC2)c2c(c1C#N)CCCC2 ?
PostGolgi yeast: -4.9; sEH activator: 9.4; sEH inh: -9.1; PostGolgi ctrl: 38.3*; Cav3 T inh: -2.71

Results for O=C(N/N=C/c1ccc(F)cc1)c1sccc1OCc1ccc(F)cc1 ?
PostGolgi yeast: 5.9; sEH activator: -1.2; sEH inh: 0.2; PostGolgi ctrl: 34.0*; Cav3 T inh: -0.0115

How did COc1ccc(N2C(=O)c3ccccc3NC23C(=O)N(C)c2ccccc23)cc1 (stereo not given) do in these assays?
PostGolgi yeast: -3.2; sEH activator: 0.1; sEH inh: 2.5; PostGolgi ctrl: 2.2; Cav3 T inh: 0.749

Results for COC(=O)CSc1nc2ncccc2[nH]1 ?
PostGolgi yeast: 5.6; sEH activator: -3.0; sEH inh: 2.1; PostGolgi ctrl: 34.6*; Cav3 T inh: 1.16

Results for CCC1(C)Cc2ccccc2-c2nc3n(c(=O)c21)CC(C(=O)O)S3 (stereo not given) ?
PostGolgi yeast: 9.4; sEH activator: 6.8; sEH inh: -6.3; PostGolgi ctrl: 9.3; Cav3 T inh: 1.27

How did O=C(NCc1ccc(C(F)(F)F)cc1)C1CC(c2cccc(F)c2)=NO1 (stereo not given) do in these assays?
Cav3 T inh: -2.72*

Results for COc1ccccc1NC(=O)C(C)NS(=O)(=O)c1ccccc1 (stereo not given) ?
PostGolgi yeast: 6.6; sEH activator: 6.6; sEH inh: -3.5; PostGolgi ctrl: 1.8; Cav3 T inh: 0.267

What do the screens show for `Cc1cccc(-c2cc3nc(C)cc(NCCCn4ccnc4)n3n2)c1`?
PostGolgi yeast: -12.3; sEH activator: 8.5; sEH inh: -6.1; PostGolgi ctrl: 6.9; Cav3 T inh: 0.951

What do the screens show for `COc1ccccc1OCC(=O)Nc1oc(-c2ccccc2)c(-c2ccccc2)c1C#N`?
PostGolgi yeast: -2.5; sEH activator: -7.8; sEH inh: 9.0; PostGolgi ctrl: 20.1; Cav3 T inh: -6.91*

What do the screens show for `CCOc1cc(S(=O)(=O)Nc2cc(C)cc(C)c2)ccc1Cl`?
PostGolgi yeast: -13.8; sEH activator: -0.2; sEH inh: 2.1; PostGolgi ctrl: 39.0*; Cav3 T inh: -3.27

Results for O=C(C(c1ccccc1)c1ccccc1)N1CCN(Cc2ccc(Br)cc2)CC1 ?
PostGolgi yeast: 9.0; sEH activator: 8.1; sEH inh: -6.0; PostGolgi ctrl: 51.0*; Cav3 T inh: -1.86

What do the screens show for `O=C(O)c1cn(C2CC2)c2cc(N3CCOCC3)c(F)cc2c1=O`?
sEH activator: -1.8; sEH inh: 6.8

What do the screens show for `CCN(CC)S(=O)(=O)c1ccc(NC(=O)COC(=O)c2ccc(Br)o2)cc1`?
PostGolgi yeast: -5.4; sEH activator: -27.1; sEH inh: 27.9; PostGolgi ctrl: 25.7; Cav3 T inh: -4.66*

What do the screens show for `N#Cc1c(NC(=O)CN2CCOCC2)oc(-c2ccccc2)c1-c1ccccc1`?
PostGolgi yeast: -5.3; sEH activator: -4.9; sEH inh: 5.0; PostGolgi ctrl: 12.8; Cav3 T inh: -3.06

Results for O=C(Nc1ccccc1)Nc1ccc(S(=O)(=O)N2CCCCC2)cc1 ?
PostGolgi yeast: -9.9; sEH activator: -92.1; sEH inh: 92.1*; PostGolgi ctrl: 30.2*; Cav3 T inh: -2.45

Results for C=CCn1c(N)cc(=O)nc1SCC(=O)N1CCN(c2ccc(F)cc2)CC1 ?
PostGolgi yeast: 6.3; sEH activator: -2.5; sEH inh: 1.6; PostGolgi ctrl: 6.6; Cav3 T inh: -0.0859
